From PubChem BioAssay AID463212 (Sanford-Burnham Center for Chemical Genomics, 2010)
About 4,400 (1.3%) of roughly 330,000 compounds were called active. The list comes from a sample in which actives are over-represented; it also holds similar structures and randomly drawn compounds. Values without a mark were called inactive.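 Rule for the calls: active = growth inhibition of the mutant yeast at or above 50%; inactive = the rest.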

Assay: growth inhibition of tim23-1 ts yeast – luminescence, uHTS, primary screen (AID 463212);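 note: temperature-sensitive mutant grown at 25 °C; plate controls were DMSO-treated mutant yeast for no effect and medium wells lacking yeast for full effect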
Details: S. cerevisiae tim23-1 growth, BacTiter-Glo luminescence, 24 h; at 20 µM; active compounds read high

SMILES	inhibition
CCCc1nnc(SCC(=O)N2C(C)CCCC2C)n1CC (centres undefined)	1.57%
CC1=NN(C(=O)c2ccc(Br)cc2)C(O)(c2ccccc2)C1 (centres undefined)	29.5%
Cc1cc(C(C)(C)C)cc(C)c1N	9.69%
COc1cc(/C=N/NC(=O)CCc2n[nH]c(=O)[nH]c2=O)ccc1O	5.73%
Fc1ccc(-c2ccc(NCCN3CCOCC3)nn2)cc1	-3.29%
CNC(=O)COc1ccc(S(=O)(=O)Nc2ccccc2)cc1	8.77%
COc1ccc(Cl)cc1NC(=O)CN(C)C(=O)c1cc(-c2cccs2)nn1-c1ccccc1	25.9%
CCc1ccc2oc(-c3ccc(N)cc3)nc2c1	65.6% (active)
Nc1ccccc1SC(C[N+](=O)[O-])c1ccccc1 (centres undefined)	81.4% (active)
Cn1c(Nc2ccccc2)cc(=O)n(C)c1=O	6.86%
O=C(Cc1c(F)cccc1Cl)Nc1ncc([N+](=O)[O-])s1	55.4% (active)
O=C(COC(=O)c1ccc([N+](=O)[O-])cc1Cl)NC(=O)c1ccccc1	-6.06%
c1ccc2c(NCC3CCCO3)nc(-c3ccncc3)nc2c1 (centres undefined)	13.1%
CC(=O)Oc1ccc(N(C(C)=O)S(=O)(=O)c2ccc3ccccc3c2)cc1Br	59.3% (active)
CCOc1cc(NC(=O)c2ccccc2C(=O)O)c(OCC)cc1NC(=O)c1ccccc1F	53% (active)
Nc1cc(N)nc(SCC(=O)Nc2cccc(S(=O)(=O)N3CCCCC3)c2)n1	-8.43%
Cc1ccc(C(=O)Oc2ccc(C(=S)N3CCOCC3)cc2)cc1	-1.92%
COc1ccc(N(CC(=O)Nc2cccc3ccccc23)S(C)(=O)=O)c(OC)c1	6.45%
CC(=O)N1CCOc2ccc(S(=O)(=O)N3CCN(c4cccc(C(F)(F)F)c4)CC3)cc21	36.1%
CC[C@]12c3[nH]c4ccc(Cl)cc4c3CCN1C(=O)[C@@H](CC(=O)NCCN1CCOCC1)C[C@@H]2C(=O)N1CCN(C(=O)C2CC2)CC1	24.7%
Cc1cc(C)c(-c2c(O)c3ccccc3n(C)c2=O)c(C)c1	4.89%
O=C(Nc1cccc(-c2nc3ncccc3o2)c1)c1ccco1	4.7%

SMILES	inhibition
CCc1ccc(Nc2n[n+](-c3ccccc3)c(-c3cccc(Cl)c3Cl)s2)cc1	36.3%
O=C(CNC(=O)c1cccs1)N/N=C/c1cccc(Br)c1	16.1%
O=C(NCc1ccccc1)c1onc(CSc2nc3ccccc3[nH]2)c1C(=O)NCc1ccccc1	6.16%
Cc1cc(C(=O)COC(=O)C2CC2)c(C)n1-c1ccc(F)cc1	35.7%
Cc1ccc(C(=O)COc2cccc(NC(=O)c3ccco3)c2)cc1	54.5% (active)
CC1(C)C2CCC1(C)C(OC(=O)c1ccc(O)cc1)C2 (centres undefined)	70% (active)
O=C(NC1CCCC1)C(c1ccc(Cl)cc1)N(C(=O)c1csnn1)C1CC1 (centres undefined)	11.6%
S=C(NNC(=S)NC1CC2CCC1C2)NC1CC2C=CC1C2 (centres undefined)	13.8%
COc1ccc(/C=C(\C#N)C(=O)ONC2=NCCCCC2)cc1	68.2% (active)
CC(=O)Nc1sc2c(c1C(c1cccc(F)c1)N1CCN(CCO)CC1)CCCC2 (centres undefined)	14.7%
COc1ccccc1C(=O)NC(=O)COC(=O)c1ccco1	1.32%
COc1ccc(/C(N)=N/OC(=O)CCCc2ccccc2)cc1	71.1% (active)
O=C(Nc1ccccc1)c1cc2ccccc2[nH]1	-6.12%
COCCCNc1nc2ccccc2nc1NS(=O)(=O)c1ccc(F)cc1	21.6%
C[C@H](NC(=O)C1CC(=O)N(c2ccc3c(c2)OCO3)C1)C(=O)NCc1ccco1 (some centres undefined)	13.9%
Cc1cc(N)n2nc(-c3ccc(C(C)(C)C)cc3)cc2n1	72.3% (active)
CCNC(=O)c1cnn(-c2ccccc2)c1-c1ccccc1	0.114%
COc1cc(SC)ccc1C(=O)Nc1nc(C)cs1	51.1% (active)
C/C(=N/NC(=O)CN1CCN(S(=O)(=O)c2ccc(Br)cc2)CC1)c1ccncc1	4.89%
COC(=O)[C@@]1(C)[C@H]2C(=O)N(Cc3ccccc3)C(=O)[C@H]2[C@H]2CN=C(SCC3CC3)N21	28.2%
CC(=O)c1ccc(NC(=O)C2CCCN2S(=O)(=O)c2cccs2)cc1 (centres undefined)	14.8%
COc1cc(NS(=O)(=O)c2ccc(N/C=C(\C=O)c3nc4cc(Cl)ccc4o3)cc2)nc(OC)n1	15.4%

SMILES	inhibition
CCCCOc1ccc(C(=O)NCC(=O)OCC(=O)c2c(N)n(C)c(=O)n(C)c2=O)cc1	7.23%
Cc1ccc(-n2ncc(C(=O)NC3CC3)c2C2CCN(C(=O)OC(C)(C)C)CC2)c(C)c1	13.5%
CCCNC(=S)N1CCC(NC(=O)c2ccc(OC)cc2)CC1	-9.98%
Cc1cccc(N(C)C(=O)c2cc(S(=O)(=O)N3CCCCC3)c[nH]2)c1	23.4%
Cc1ccc(Cl)c(OCC(=O)N2CCc3ccccc3C2)c1	35.1%
N/C(=N\OC(=O)CCCC(=O)O)c1ncc(C(F)(F)F)cc1Cl	9.72%
O=C(CC(O)(C(F)(F)F)C(F)(F)F)Nc1ccc(Cl)c(Cl)c1	90.6% (active)
CCc1ccc(S(=O)(=O)NCC(O)COc2ccc(OC)cc2)cc1 (centres undefined)	13.2%
CCc1ccc(OCC(=O)N(Cc2ccccc2)C2CCS(=O)(=O)C2)cc1 (centres undefined)	9.11%
CCc1nnc(NS(=O)(=O)c2ccc(NC(=S)NC(=O)c3cccs3)cc2)s1	18.7%
O=C1NC[C@@H](Cc2ccc(O)cc2)N(CCc2cccc(F)c2)C1=O	11.4%
COc1ccc2sc(-c3ccccc3OC)c(-c3ccc(OCCN4CCCC4)cc3)c2c1	-0.331%
COc1ccccc1CCCNC(=O)C1CCC(=O)N(CCN2CCOCC2)C1 (centres undefined)	-0.497%
O=C(c1ccco1)N1CCN(C(=O)c2cc(-c3ccccc3F)no2)CC1	19.6%
COc1cc(/C=C/C(=O)OCC(=O)NCCCc2ccccc2)ccc1O	16.5%
COc1ccc([N+](=O)[O-])cc1C1NN=C(c2cccc3ccccc23)S1 (centres undefined)	0.511%
COc1ccc(C(C(=O)NCC2CCCO2)N(C(=O)Cn2nnc3ccccc32)c2ccc(NC(C)=O)cc2)cc1OC (centres undefined)	15.6%
Cc1ccnc(NC(=O)CCC(=O)N(CC(=O)NCCc2ccccc2)Cc2cccs2)c1	6.97%
C=CCn1nc(-c2ccccc2)c2c(C)onc2c1=O	6.39%
Cc1ccc2c(c1)C1C[N+](C)(CC(=O)c3ccccc3)CCC1N2C(=O)c1ccccc1Cl (centres undefined)	-4.6%
